This is a sample that favours compounds with a hit; in the whole collection about 8% have one here.
HCMV inh: blocks human cytomegalovirus replication | HFF cells, HCMV-luciferase reporter, 72 h; active compounds read low | actives 4.5% (n = 410,000) | activity change, negative = inhibition, % at 57.5 µM; in the data active means activity change below about -60%; inconclusive means no clear call, values can overlap the other calls; inactive means above about -39%
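Human foreskin fibroblasts infected with luciferase-reporter HCMV at MOI 1 PFU/cell, compounds at two doses. Luciferase measured 72 h post infection; normalized to buffer-only basal and Salinomycin (10uM) controls.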
FMDV inh: antivirals against foot and mouth disease virus; AID 1159524; Potency, µM (titrated, usually from 57.9 µM), usual class: inhibitors; actives 1.2% (n = 410,000); FMDV antiviral cell-based qHTS; calls by dose curve; tested in HEK293T cells; further: read-out not given here; nearly all actives have a fitted effect of over 45% in size
MARV entry inh: blocks Marburg virus binding to or entry into cells. Marburg virus pseudotyped entry inhibition, cell reporter. Potency, µM (highest dose often 37.8 µM), most hits filed as inhibitors. actives 1.8% (n = 300,000); calls by dose curve; tested in HEK293 cells
HCV inh: inhibitors of hepatitis C virus infection; Huh7.5.1 HCVcc-Cre infection, luciferase reporter, 44 h; Potency, µM (titrated, usually from 41.8 µM), most hits filed as inhibitors; actives 3.4% (n = 340,000); AID 651820; active means well fitted inhibition curve with a large enough effect; inconclusive means small, poorly fitted or top-dose-only effect, or another doubt; inactive means no such curve, though single readings can be large or run the other way
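HCVcc-Cre virus at an moi near 0.5 was added right after compound to cells cultured 4 h from seeding (1,000 cells/well). Luciferase activity was determined 44 h later, 15 min after substrate addition at RT.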
LASV entry inh: inhibitors of Lassa virus binding or cell entry | AID 540256 | Potency, µM (series often up to 37.9 µM), hits mostly inhibitors | actives 1.2% (n = 300,000) | Lassa virus pseudotype entry inhibition, cell reporter; calls by dose curve; tested in HEK293 cells; further: nearly all actives have a fitted effect of over 50% in size
SARS PLpro yeast: inhibitors of SARS-CoV papain-like protease in yeast. actives 0.19% (n = 330,000). S. cerevisiae expressing SARS-CoV PLpro, growth rescue. AID 485353. Potency, µM (doses to about 32.9 µM), most hits filed as activators; calls by dose curve; further: nearly all actives have a fitted effect of over 55% in size
Each line names hits and unclear results; the compound was inactive in the other large screens.

COC(=O)c1ccc(NC(=O)CSc2nc(=O)[nH]c3c2CCCC3)cc1	none (no result: MARV entry inh, HCV inh, SARS PLpro yeast)
CN(C)C(=O)CN1C(=O)NC2(CCCc3ccccc32)C1=O (centres undefined)	MARV entry inh inconclusive, LASV entry inh inconclusive
O=c1c2ccccc2nc(/C=C/c2ccc3c(c2)OCO3)n1-c1cccc(O)c1	HCMV inh inconclusive, LASV entry inh inconclusive
COc1ccc(-c2cc(C(F)(F)F)nc(SCC(=O)NCc3ccc(Cl)cc3)n2)cc1	none (no result: HCV inh, SARS PLpro yeast)
O=c1c(-c2ccnn2-c2ccc(F)cc2)cnc2n1CCS2	none
COc1cccc2c1[C@H](C=Cc1ccccc1)[C@@H]([C@H](O)CN=[N+]=[N-])OC2	none (no result: HCMV inh, FMDV inh, HCV inh, LASV entry inh, SARS PLpro yeast)
O=C(N/N=C/c1cccnc1)c1cc(O)c(O)c(O)c1	MARV entry inh 3.2µM, LASV entry inh inconclusive
Cn1c(SCc2cccnc2)nc2c(c1=O)SCC2	HCV inh inconclusive
CS(=O)(=O)N(CC(=O)NC1CCCCC1)Cc1ccc(F)cc1	none
COc1ccc(C(=O)/C=C/C(=O)N(CC(=O)NC2CCCCC2)Cc2ccc(F)cc2)c(O)c1	HCMV inh -116, FMDV inh 7.1µM, MARV entry inh inconclusive, HCV inh inconclusive, LASV entry inh inconclusive
COc1ccc(NC(=O)c2cc3c(s2)-c2c(C)cccc2OC3)c(OC)c1	none (no result: HCV inh, LASV entry inh, SARS PLpro yeast)
Cc1ccc(Nc2nc(-c3ccncc3)nc3ccccc23)cc1	MARV entry inh 2.2µM
Cc1cc2c(Nc3ccc(O)cc3)ncnc2s1	HCMV inh -69, HCV inh inconclusive
COc1cccc(N2CCN(C(=O)CN3C(=O)NC(C)(c4ccc5ccccc5c4)C3=O)CC2)c1 (centres undefined)	HCMV inh inconclusive, FMDV inh inconclusive, MARV entry inh inconclusive, HCV inh 11µM, LASV entry inh inconclusive
O=C(CCCn1c(=O)c2cccn2c2cccnc21)Nc1ccccc1Br	none (no result: MARV entry inh, HCV inh, SARS PLpro yeast)
CC(C)CCOc1cccc(OCC(=O)Nc2ccncc2)c1	HCMV inh -77, MARV entry inh inconclusive, HCV inh inconclusive
Cn1cc(C(=O)N/N=C/c2c(O)ccc3ccccc23)ccc1=O	HCMV inh -99, HCV inh 4.5µM (no result: MARV entry inh, LASV entry inh)
CCc1nnc(NC(=O)CSC(=S)N2CCOCC2)s1	HCMV inh -98 (no result: MARV entry inh, LASV entry inh)
CCN(CC)c1ccc(-c2nnc(SCC(=O)Nc3ccccc3C#N)n2-c2ccccc2)cc1	FMDV inh inconclusive, MARV entry inh inconclusive, HCV inh inconclusive, LASV entry inh 11µM
COc1ccc(Cl)cc1NC(=O)CN(C)C(=O)c1sc2ccccc2c1Cl	HCV inh 13µM (no result: MARV entry inh, LASV entry inh)
CNC(=S)N/N=C/c1cc(C)n(-c2ccc(Cl)c(Cl)c2)c1C	HCMV inh -68, MARV entry inh inconclusive, HCV inh inconclusive, LASV entry inh inconclusive
O=C(Nc1ccc(F)c(Cl)c1)N1CCN(C(=O)c2nsc3ccccc23)CC1	HCMV inh inconclusive (no result: HCV inh, SARS PLpro yeast)
COc1ccc(N=C2S/C(=C\c3cc(C)n(C)c3C)C(=O)N2CC(C)C)cc1	HCV inh 10µM
O=C(N/N=C\c1c(O)ccc2ccccc12)c1ccc(O)cc1	HCMV inh -98, HCV inh inconclusive, SARS PLpro yeast 13µM (no result: MARV entry inh, LASV entry inh)
COC(=O)NCC=Cc1nc(CCCO)co1	none (no result: HCMV inh, FMDV inh, HCV inh, LASV entry inh, SARS PLpro yeast)
CCOC(=O)[C@@H](CC(=O)O)N1CCCCC1	none (no result: HCMV inh, FMDV inh, HCV inh, LASV entry inh, SARS PLpro yeast)
CN(C)CCCNc1nc(-c2ccccc2)nc2ccccc12	MARV entry inh 13µM
CN(C(=O)NCc1noc2ccccc12)c1cccc(Cl)c1	none (no result: MARV entry inh, HCV inh, SARS PLpro yeast)
Cc1c2ccccc2nc2c(F)c(NCCO)c(F)c(F)c12	HCV inh inconclusive, LASV entry inh inconclusive
CCCCCC1C(=O)O[C@H](C)[C@@H](NC(=O)c2cccc(NC=O)c2O)C(=O)OC(C)C1OC(=O)CC(C)C (some centres undefined)	FMDV inh 40µM (no result: HCMV inh, MARV entry inh, HCV inh, LASV entry inh, SARS PLpro yeast)
Cn1ncc(N=Cc2c(O)ccc3ccccc23)c1C(=O)Nc1cccc(Cl)c1	MARV entry inh 18µM, HCV inh inconclusive, LASV entry inh inconclusive
C=COCCNC(=O)Nc1ccc(Cl)c(Cl)c1	HCMV inh -60, HCV inh 10µM (no result: FMDV inh)
COc1ccc(NC(=O)C(=O)NCCCn2ccnc2)cc1	HCMV inh -60, LASV entry inh inconclusive
